Results taken from paper PMC4336329 (PLoS ONE, 2015).
About 14,000 (4.5%) of roughly 310,000 compounds showed an effect of 50% or more. The effect is printed as a negative number. The entries come from a sample that favours strong results as a whole.

Target: human ether-à-go-go-related gene (hERG) potassium channel (human, UniProt Q12809)
Assay: primary screen, population patch clamp on CHO cells stably expressing hERG; higher = less effect of the substance
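Also: peak tail current of the secondary pulse compared with the same well before compound.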

Chain of human ether-à-go-go-related gene (hERG) potassium channel (Q12809 whole entry, looked up): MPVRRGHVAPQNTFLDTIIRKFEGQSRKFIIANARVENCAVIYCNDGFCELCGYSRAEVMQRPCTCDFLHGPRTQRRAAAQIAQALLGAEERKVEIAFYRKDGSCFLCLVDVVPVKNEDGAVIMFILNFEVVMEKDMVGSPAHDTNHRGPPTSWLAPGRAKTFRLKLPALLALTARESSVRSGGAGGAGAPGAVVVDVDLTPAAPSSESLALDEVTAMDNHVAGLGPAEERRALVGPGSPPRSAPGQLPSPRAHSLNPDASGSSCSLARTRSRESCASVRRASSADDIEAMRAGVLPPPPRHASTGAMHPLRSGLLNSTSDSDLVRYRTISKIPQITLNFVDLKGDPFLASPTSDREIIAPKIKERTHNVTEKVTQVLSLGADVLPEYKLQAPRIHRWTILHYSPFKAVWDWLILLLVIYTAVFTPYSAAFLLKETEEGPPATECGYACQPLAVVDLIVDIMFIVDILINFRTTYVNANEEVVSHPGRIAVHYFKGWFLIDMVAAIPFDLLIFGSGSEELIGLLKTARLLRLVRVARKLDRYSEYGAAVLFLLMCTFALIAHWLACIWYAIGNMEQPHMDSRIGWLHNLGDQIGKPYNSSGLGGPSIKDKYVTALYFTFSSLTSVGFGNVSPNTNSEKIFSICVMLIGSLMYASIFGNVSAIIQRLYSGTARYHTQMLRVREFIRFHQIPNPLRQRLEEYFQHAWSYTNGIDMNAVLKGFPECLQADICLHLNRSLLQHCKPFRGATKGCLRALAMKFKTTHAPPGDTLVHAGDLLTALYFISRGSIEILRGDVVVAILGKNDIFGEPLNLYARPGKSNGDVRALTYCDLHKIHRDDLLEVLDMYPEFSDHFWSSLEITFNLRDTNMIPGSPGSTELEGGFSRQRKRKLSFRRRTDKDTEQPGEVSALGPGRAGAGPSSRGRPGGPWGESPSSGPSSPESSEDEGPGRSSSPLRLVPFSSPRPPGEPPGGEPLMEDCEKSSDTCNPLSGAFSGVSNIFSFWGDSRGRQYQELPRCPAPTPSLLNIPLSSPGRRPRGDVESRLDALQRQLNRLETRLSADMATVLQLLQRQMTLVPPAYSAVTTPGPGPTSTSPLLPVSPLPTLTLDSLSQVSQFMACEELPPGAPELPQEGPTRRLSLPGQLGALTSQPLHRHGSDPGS

Compound | hERG current change (%, negative = inhibition) at 10uM [%]
S=C(NCCc1ccccc1)Nc1ccc(Br)cn1 | 3.98
CC1CC(C)CN(C(=O)CSCC(=O)O)C1 (centres unmarked) | 1.3
CC(C)c1ccc(/C=C2\SC(=O)N(CC(=O)NCCCn3ccnc3)C2=O)cc1 | -76.9
CCOC(=O)CSc1nc(C)cc(C)n1 | 7.29
O=C(c1ccc(C(F)(F)F)cc1)c1c[nH]c(C(=O)NCCCn2ccnc2)c1 | -70.4
O=C(Cn1nc(Cl)nc1Cl)c1ccc([N+](=O)[O-])cc1 | 1.69
CC(NCC1(N2CCOCC2)CCCCC1)C(=O)N1CCc2ccccc21.O=C(O)C(=O)O (centres unmarked) | -5.73
O=C1N/C(=N\N=C\c2cccs2)SC1Cc1ccc(Cl)cc1 (centres unmarked) | -8.96
C/C=C/c1ccc(OCC(=O)Nc2cc(S(=O)(=O)N3CCOCC3)ccc2N2CCCC2)c(OC)c1 | 3.81
COc1ccc(Nc2nc(NC(C)(C)C)nc(N3CCOCC3)n2)c(OC)c1 | -25.3
Cc1ccc(SCC(=O)Nc2cccc(C(=O)NC(C)(C)C)c2)cc1 | 4.17
O=C(c1cc(-c2cccc(Cl)c2)nc2ccccc12)N1CCCC1 | -40.2
Cc1cc(-c2ccccc2)nc(SCc2ccc(C(=O)O)o2)n1 | -3.89
Cl.O=C(O)c1cc(S(=O)(=O)N2CCN(C(c3ccccc3)c3ccccc3)CC2)ccc1Cl | 14.7
CCOC(=O)C1CCN(S(=O)(=O)c2ccc(Cl)nc2)CC1 | -2.6
N#Cc1ccccc1Cn1c(-c2cscn2)nc2ccccc21 | -7.78
Cn1c(-c2ccc3c(c2)OCO3)cnc1NCc1cccc(O)c1.O=C(O)C(=O)O | -23.1
Cn1c(SCC(N)=O)nnc1-c1ccc(S(=O)(=O)N2CCCC2)cc1 | 4.87
O=C(COC(=O)/C=C/c1cccc(F)c1)NC1CCCC1 | 4.41
Cc1nn(-c2ccccc2)c(C)c1/C=N\NS(=O)(=O)c1ccc(Cl)cc1 | -17.7
CCC1Sc2ccc(S(=O)(=O)CCC(=O)Nc3ccc(NC(C)=O)cc3)cc2NC1=O (centres unmarked) | 19
Cc1nc2cc(F)ccc2n1C1CCN(C(=O)c2ccc(F)cc2F)CC1 | -56.4
CC1CCCN(CCC(=O)c2ccc(Br)cc2)C1.Cl (centres unmarked) | -64.4

Compound | hERG current change (%, negative = inhibition) at 10uM [%]
Cc1cc(OCCCn2ccnc2)cc(C(C)C)c1 | -14.4
Cc1cccc(C)c1NC(=O)c1ccc(-n2cnnn2)cc1 | -44.2
O=C(NCCC1=CCCCC1)c1cc(-c2ccncc2)nc2ccccc12 | 6.78
COc1ccc(-c2csc3ncnc(N4CCN(c5ccc(OC)cc5)CC4)c23)cc1 | -11.2
CCC1CCCCN1CCCNC(=O)c1csc2c1CCCCC2 (centres unmarked) | -56.7
NC(=O)CSc1nc2cc([N+](=O)[O-])ccc2n1-c1cccc(C(F)(F)F)c1 | -69.9
Cc1ccccc1C(=O)NC(=S)NCC1CCCO1 (centres unmarked) | 12
Cc1nnc(NC(=O)CSc2ccc(-c3ccccn3)nn2)s1 | 12.1
CCn1c(=O)c2c3c(sc2n2cnnc12)CCC3 | 20
CC(C)(C)c1ccc(C(=O)N2CCC(C(=O)NCC3CCCO3)CC2)cc1 (centres unmarked) | -23.6
COc1ccc(-c2csc3ncnc(N4CCN(c5ccccc5)CC4)c23)cc1 | 12.3
CN1CCN(CCOc2ccc(Cl)c(Cl)c2)CC1.O=C(O)C(=O)O | -22.3
CCc1ccc(-n2c(SCc3cc(=O)n4cc(Br)ccc4n3)nc3[nH]ncc3c2=O)cc1 | -51
CC(=O)NCCc1nc2cc(NC(=O)c3ccccc3)ccc2n1C | -25.6
Cc1c(CCOC(=O)C23CC4CC(CC(C)(C4)C2)C3)sc[n+]1CC(=O)c1ccccc1.[Br-] | -26.7
CN(c1ccc(C(=O)N2CCCCC2)cc1)S(=O)(=O)c1ccccc1 | -10.8
N#CCC(=O)Nc1ccc(C(=O)NCC2(N3CCOCC3)CCCCC2)cc1 | 7.48
CC(C)OCCCNC(=O)c1cccs1 | -9.39
CCOc1ccc(C2/C(=C(\O)c3ccc4c(c3)OCCO4)C(=O)C(=O)N2CCCN2CCOCC2)cc1OC (centres unmarked) | 3.69
CCCn1c(N)nc2ccccc21 | 8.05
CN(C)CCN=Cc1c(O)n(Cc2ccccc2)c(=O)c2ccccc12 | -52.2
O=C(Nc1cccc(O)c1)C1CCCN1C(=O)OCc1ccccc1 (centres unmarked) | -7.35
Cc1cc(C)c2nc(NNC(=O)c3cc(-c4cccs4)nc4ccccc34)sc2c1 | 18.3

Compound | hERG current change (%, negative = inhibition) at 10uM [%]
FC(F)Sc1ccc(-n2c(-c3ccc(Cl)cc3)c[n+]3c2CCC3)cc1.[Br-] | -92.6
COCCCn1c(-c2cccc(Cl)c2)nc2c1c(=O)[nH]c(=O)n2Cc1ccccc1 | -0.77
CC(=O)c1c(C)[nH]c(C(=O)COC(=O)COc2ccccc2F)c1C | -3.3
COc1ccc(C2NC(=O)Cc3cc(OC)c(OC)cc32)cc1OC (centres unmarked) | 5.46
Cc1[nH]c(C)c(S(=O)(=O)Nc2ccc(OC(F)(F)F)cc2)c1C(=O)N1CCCCC1 | -7.79
CCOC(=O)CN1C(=O)SC(Nc2ccc(C)cc2)C1=O (centres unmarked) | 27.1
COc1ccc(CN(C)C(C)C(=O)Nc2cccc3ccccc23)cc1 (centres unmarked) | -14.1
Cc1ccc(-n2c(SCC(=O)O)nc3c(sc(=S)n3-c3ccc(C)c(C)c3)c2=O)cc1 | 14
CN(C)/C=C(/C(=O)c1ccc(Cl)c(Cl)c1)c1nnnn1-c1ccccc1 | 9.85
COc1ccc(C(=O)N2CCC(n3nnc4cc(F)ccc43)CC2)cc1OC | -61.6
CCCCS(=O)CC(CS(=O)CCCC)OC(=O)c1ccccc1 (centres unmarked) | -35.2
O=C(NNC(=O)C1CC1)Nc1ccc(Cl)cc1 | 6.38
CN1CCN(C(=O)c2sc(=S)n(-c3ccccc3)c2N)CC1 | -10.2
Cl.Fc1ccccc1COc1ccc(Br)cc1CNCc1cccnc1 | -70.2
N#CCCN(CC(=O)O)S(=O)(=O)c1ccccc1 | 5.74
Cc1cc2nc(C3CCN(Cc4nnnn4Cc4cccs4)CC3)[nH]c2cc1C | -83
Cc1cccc(CSc2ccc3nnc(-c4cccnc4)n3n2)c1 | -66.5
Cc1noc(C)c1CCC(=O)N1CCCC(N2CCN(c3ccc(F)cc3)CC2)C1 (centres unmarked) | -53.4
CN(C(=O)C(Cl)Cl)C1CC2C=CC1C2 (centres unmarked) | 5.29
CN(C)CC/C=C1\c2ccccc2Sc2ccc(Cl)cc21.Cl | -56.7
Cc1ccc(C2=NS(=O)(=O)N(C)C(C(=O)NCc3cccs3)=C2)cc1 | -8.57
c1coc(-c2nc3c4c5c(sc4ncn3n2)CCCC5)c1 | 10.6
Cc1ccccc1C(=O)NC1CCN(Cc2nnnn2Cc2ccccc2)CC1 | -47.8

Compound | hERG current change (%, negative = inhibition) at 10uM [%]
CCCCNC(=O)/C(C#N)=c1\s/c(=C\c2ccccc2OC(F)F)c(=O)n1CCCOC | 22.6
O=C(NCCc1csc(-c2cccnc2)n1)c1cccc(Cl)c1 | -17.7
CSCCC(NC(=O)COc1cccc2ccccc12)C(=O)O (centres unmarked) | 0.83
Cc1ccc(C(=O)OCC(=O)Nc2ncc(Cl)cc2Cl)cc1NC(=O)c1ccco1 | -48.7
Cc1nonc1NC(=O)CSc1nnc(-c2ccoc2C)n1CC(C)C | -17.1
c1ccc(Sc2ncccn2)nc1 | 12.2
CC(=O)c1ccc(S(=O)(=O)N2CCN(c3nc(-c4cccnc4)nc4ccccc34)CC2)cc1 | -40.4
CN(C)c1ccc(CNC(=O)CN(C)S(=O)(=O)c2ccc3c(c2)c(=O)n(C)c(=O)n3C)cc1 | 9.67
Cc1c(C(C)C)c(=O)n(-c2ccc(S(=O)(=O)N3CCOCC3)cc2)n1C | 17.4
CCCCCCN1C=CC(=C2C(=O)c3ccccc3C2=O)C=C1 | 10.5
Cc1ccc(CNc2ncc(-c3ccc4c(c3)OCO4)n2C)cc1.O=C(O)C(=O)O | -59
Cc1cc(C)[n+](-c2ccc(Oc3ccccc3)c(S(=O)(=O)[O-])c2)[nH]1 | 13.6
CNc1oc(-c2cccs2)nc1S(=O)(=O)c1ccccc1 | -18.7
Cc1cc2nc(-c3ccco3)cc(C(F)(F)F)n2n1 | -5.82
CC1(OC(=O)C2CCCC2)C(=O)C=C2C=C(c3ccsc3)N(C3CCCCC3)C=C2C1=O (centres unmarked) | -15.8
N#CC(C#N)=NNc1ccc(S(=O)(=O)N2CCCC2)cc1 | -17.8
CCCCNC(=O)c1cc2c(=O)n3cccc(C)c3nc2n(Cc2ccccc2)c1=N | -77.6
O=C(C1CCCN(S(=O)(=O)c2ccc(F)cc2)C1)N(Cc1cccs1)C1CC1 (centres unmarked) | -78.2
Cc1c(C)n(CCCN(C)C)c2ncnc(Nc3ccccc3)c12 | -29.3
CC(=O)Nc1ccc(CN2CCc3c([nH]c4ccccc34)C2c2ccccn2)cc1 (centres unmarked) | -38.5
